Compound activity from PubChem BioAssay.
Only some compounds are listed: those with a hit (about 2.4% of all), similar ones and a draw of the others.
CHO-K1 Ca ag = M1 agonist counterscreen hit in parental CHO-K1 cells; Fluo-8 calcium fluorescence; scaled to maximal ATP response, vehicle zero; AID 602248; hit rate 0.48% among 360,000; activation, % at 3 µM; in the data active = activation above about 15%;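 also: untransfected CHO-K1 host cells lacking M1 receptor as counterscreen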
CHO-K1 Ca antag = counter-screen for M1 antagonists: effect in parental CHO-K1 cells. ATP-induced calcium, Fluo-8 fluorescence. inhibition, % at 3 µM. hit rate 0.6% among 360,000. AID 602250;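 active = inhibition above a per-plate cutoff, the plate's mean sample inhibition plus 3 SD, cut at about 24% in these data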
M1 ag = agonists of human M1 muscarinic receptor | P11229 | CHO-K1 hM1, Fluo-8 calcium fluorescence, agonist mode; 0% DMSO, 100% acetylcholine EC100 | activation, % at 3 µM | hit rate 0.33% among 360,000 | AID 588814;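 active = activation above the run's mean compound activation plus 3 SD, cut at about 16% in these data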;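 also: peak over basal fluorescence ratio within a 140 s kinetic read after compound addition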
Target sequence (P11229 whole entry, looked up): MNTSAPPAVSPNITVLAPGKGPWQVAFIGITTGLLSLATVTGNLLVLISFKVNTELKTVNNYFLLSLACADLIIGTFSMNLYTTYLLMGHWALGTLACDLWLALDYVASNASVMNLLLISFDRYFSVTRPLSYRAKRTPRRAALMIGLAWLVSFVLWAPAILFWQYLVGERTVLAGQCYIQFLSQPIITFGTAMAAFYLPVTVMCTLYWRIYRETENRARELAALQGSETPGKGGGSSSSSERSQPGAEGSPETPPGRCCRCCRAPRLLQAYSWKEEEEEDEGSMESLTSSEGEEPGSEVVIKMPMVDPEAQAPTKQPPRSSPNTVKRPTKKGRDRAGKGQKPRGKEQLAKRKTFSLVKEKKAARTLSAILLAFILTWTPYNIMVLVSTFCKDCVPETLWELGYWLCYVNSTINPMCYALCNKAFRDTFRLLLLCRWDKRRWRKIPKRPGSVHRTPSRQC
CHRM1 antagonist = human CHRM1 antagonism. P11229. inhibition, % at 3 µM. hit rate 1.3% among 360,000. AID 588852. CHO-K1 hM1, Fluo-8 calcium fluorescence, ACh EC80 antagonist;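 active = percent inhibition above its own plate's cutoff, namely the mean of that plate's compound wells plus 3 SD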;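 also: peak over basal fluorescence ratio during 140 s after agonist addition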
M1 PAM parental = nonselective activator or artifact in parental CHO-K1 calcium assay | ATP EC20, Fluo-8 calcium fluorescence; 0% at ATP EC20, 100% at ATP max | AID 602247 | activation, % at 3 µM | hit rate 0.02% among 360,000;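 active = activation above the run cutoff, the mean activation of all test compounds plus 3 SD, cut at about 40% in these data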;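 also: peak over basal fluorescence ratio in a 140 s read after ATP addition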
CHRM1 PAM = human CHRM1 positive allosteric modulation; activation, % at 3 µM; hit rate 0.088% among 360,000; AID 588819; CHO-K1 hM1, Fluo-8 calcium fluorescence, ACh EC20; 0% = ACh EC20, 100% = maximal ACh; in the data active = activation above about 19%, passing the limit was not always enough
A number is an active result; 0 = inactive.

SMILES	CHO-K1 Ca ag	CHO-K1 Ca antag	M1 ag	CHRM1 antagonist	M1 PAM parental	CHRM1 PAM
Cn1nccc1C(=O)N1CCC(Cc2ccccc2)CC1	0	0	0	0	0	0
COC(=O)C1=CN(Cc2ccccc2)C=C(C(=O)OC)C1c1ccc(OC)c(OC)c1	0	0	0	0	0	0
CCOC(=O)C1CCCN(C(=S)Nc2ccc(C)cc2C)C1 (configuration not stated)	0	0	84.9	83.1	0	0
CC(=O)c1ccc(N2CCN(CC(O)COC(c3ccccc3)c3ccccc3)CC2)cc1 (configuration not stated)	0	0	0	91	0	0
Cc1c(NC(=O)c2cccc(NC(=O)Cc3ccccc3Cl)c2)c(=O)n(-c2ccccc2)n1C	0	0	0	0	0	0
COc1ccc(Cl)cc1S(=O)(=O)n1nnc2ccccc21	0	28	0	0	0	0
CC(Sc1nnc(-c2cccnc2)n1-c1ccccc1)C(=O)NCc1ccc2c(c1)OCO2 (configuration not stated)	0	0	0	0	0	0
CCN(CC)CCNC(=O)c1ccc2c(c1)NC(=O)c1ccccc1S2	0	0	0	0	0	0
CCCCCCn1cc(C(=O)O)c(=O)c2ccccc21	0	0	32.1	0	0	0
CCCN1C(=O)S/C(=C/c2ccc(N3CCOCC3)o2)C1=O	0	0	18.0	0	0	0
COc1cccc(CC2(CO)CCN(Cc3ccc(NC(C)=O)cc3)CC2)c1	0	0	0	0	0	0
CC(=O)Nc1ccc(SCCC2CCCCN2C)cc1 (configuration not stated)	0	0	0	25	0	0
COc1ccc2c(c1)CCc1cc(C(=O)N3CCN(c4ccc(N5CCOCC5)nn4)CC3)sc1-2	0	30.6	0	0	0	0
Cn1cc(CN2CCN(c3ccccc3)CC2)c2ccccc21	0	0	0	31	0	0
C=C1C(=O)C=C2CN(C(=O)c3ccccc3)[C@@](Cc3ccc(F)cc3)(C(=O)OC)[C@@H]12	75	83	72	103	0	0
CCc1nc2ccc(C(=O)N3CCN(c4ccccc4)CC3)cn2c1N(C)CCCc1ccccc1	0	0	0	0	0	0
Cc1ccc(C(=O)N2CCN(C/C=C/c3ccccc3)CC2)cc1S(=O)(=O)N1CCOCC1	0	0	0	73.0	0	0
Cc1ccc(S/C=C\C(=O)c2ccccc2)cc1	0	0	0	0	0	0
OC(c1cccs1)(c1cccs1)C1C[N+]2(CF)CCC1CC2 (configuration not stated)	0	0	0	83	0	0
O=Nc1c(O)n(Cc2cccc(Cl)c2)c2ccccc12	0	0	20	0	0	26
COc1ccc(S(=O)(=O)NCC2CCCN(Cc3ccccc3Cl)C2)cc1 (configuration not stated)	0	0	0	51	0	0
C=CCNC(=O)N1CCc2[nH]c3ccc(F)cc3c2C1	0	0	24.5	0	0	0
O=C(COc1ccc2ccccc2c1)N1CCN(c2ccccc2O)CC1	0	24	0	0	0	0
Cc1cc2c(cc1S(=O)(=O)CCC(=O)N(C)Cc1ccccc1)OCC(=O)N2	0	0	0	0	0	0
CCC(C(=O)OCC(=O)C1(O)CCC2C3CCC4=CC(=O)CCC4(C)C3C(O)CC21C)C(C)C (configuration not stated)	0	0	0	84	0	0
SMILES	CHO-K1 Ca ag	CHO-K1 Ca antag	M1 ag	CHRM1 antagonist	M1 PAM parental	CHRM1 PAM
O=C(CN1CCCC(O)C1)N1c2ccccc2Sc2ccc(C(F)(F)F)cc21 (configuration not stated)	0	0	0	98.9	0	0
CN(C)CCOc1ccccc1C(C)(C)C	0	0	0	57	0	0
CSc1nc(Cc2ccccc2)nc2ccccc12	0	24.0	0	0	0	0
COCCNC(=O)Cc1ccc(F)cc1	0	0	0	0	0	0
CC1CCCC(NC(=O)COC(=O)C2=COCCO2)C1C (configuration not stated)	0	0	0	0	0	0
Cc1ccccc1Cn1nc(C)c(NC(=O)c2cc(CC(C)C)on2)c1C	0	0	0	0	0	0
COc1ccc2c(c1)c(=O)c(C(=O)c1ccccc1)cn2Cc1ccccc1	0	0	0	0	0	0
Cc1nn(-c2ccccc2)c(C)c1C(=O)OCC(=O)N1c2ccccc2NC(=O)C1(C)C	0	0	0	33	0	0
CCCCCCC#Cc1cncc(C(=O)NNC(=O)Nc2cc(Cl)cc(Cl)c2)c1	0	0	0	0	0	0
C=CCn1c(-c2ccccc2)c[nH]c1=S	0	0	0	0	0	0
COc1ccccc1NC(=O)N1CCc2[nH]c3ccc(Cl)cc3c2C1	0	0	21.9	0	0	0
Cc1ccc(CNC(=S)Nc2cc(C(=O)O)ccc2C)cc1	0	31.2	0	0	0	0
Cn1c(/C=C(\C#N)C(N)=S)ccc1-c1ccc(Br)cc1	0	0	0	0	0	0
O=C(CSc1nnc(-c2cccnc2)n1-c1ccccc1)NCc1ccc2c(c1)OCO2	0	24	0	0	0	0
OC(CN1c2ccccc2Sc2ccccc21)Cn1nnc2ccccc21 (configuration not stated)	0	0	0	0	0	0
Cc1ccccc1C(=O)NC1CC2CCCC(C1)N2CC(C)C (configuration not stated)	0	0	0	66.4	0	0
N#Cc1c(C(F)(F)F)cc(-c2ccco2)nc1SCc1ccncc1	0	0	0	0	0	0
COc1cc(OC)cc(C(=O)NC(=S)NNC(=O)[C@H]2C[C@@H]2c2ccccc2)c1	0	0	43	0	0	0
O=C(CNC(=O)c1ccccc1)NCCc1ccc(O)c(O)c1	0	0	0	0	0	31.0
O=C(c1ccc(Br)o1)N1CCN(c2ccc(F)cc2)CC1	0	0	0	0	0	0
CC(C)C(=O)N1CCN(c2ccc(NC(=O)COc3ccccc3[N+](=O)[O-])cc2)CC1	0	39.7	0	36.6	0	0
